Laboratory results reported in PubChem BioAssay AID504720 (Sanford-Burnham Center for Chemical Genomics, 2011).
The whole screen tested about 350,000 compounds, of which about 1,100 (0.31%) were called active. Cut-off read from the data, not from the text of the source: active = activation above about 50%; inactive = the rest. The sample as a whole holds a higher share of actives than the screen did.

Target: Endoribonuclease toxin MazF (Escherichia coli (strain K12)) (UniProt P0AE70)
Assay: activators of E. coli MazEF toxin-antitoxin RNase, primary screen, biochemical, fluorescence, uHTS (AID 504720)
Settings: FAM/BHQ RNA-DNA oligo cleavage fluorescence, 5 h, at 20 µM, active compounds read high

Chain of Endoribonuclease toxin MazF (Escherichia coli (strain K12)) (P0AE70 whole entry, looked up): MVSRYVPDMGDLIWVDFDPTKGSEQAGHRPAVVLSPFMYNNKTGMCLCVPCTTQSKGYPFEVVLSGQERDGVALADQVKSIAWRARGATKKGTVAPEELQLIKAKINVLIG

Row | SMILES | activation
1 | NS(=O)(=O)c1ccc(NC(=S)NNC(=O)c2cccs2)cc1 | 13.7% (inactive)
2 | CN(CC(=O)Nc1ccc(F)c(F)c1F)C(=O)Cn1cnc2c1c(=O)n(C)c(=O)n2C | 3.59% (inactive)
3 | OCC[C@H]1C[C@H](O)[C@@H](O)[C@]2(CCc3ccccc3O2)O1 | 2.25% (inactive)
4 | Cc1nc(SCC(=O)Nc2cc(C)on2)c2c3c(sc2n1)CCCC3 | 63.5% (active)
5 | Cc1noc(NS(=O)(=O)c2ccc(N3CC(O)=C(c4ccccc4)C3=N)cc2)c1C | -0.03% (inactive)
6 | COCCNc1nc(-c2ccccc2)nc2c1oc1ccccc12 | 10.6% (inactive)
7 | O=C(CN1CCN(c2ccc(O)cc2)CC1)Nc1ccc(-c2ccccc2)cc1 | 111% (active)
8 | COc1ccc(CCNC(=O)CSc2nc(C)nc3c2oc2ccccc23)cc1OC | 6.58% (inactive)
9 | O=C(c1ccc(Cl)nc1)N1CCN(S(=O)(=O)c2ccc3c(c2)OCCO3)CC1 | 2.83% (inactive)
10 | CCn1c(/C=C/c2ccc([N+](=O)[O-])o2)nc2ccccc2c1=O | 1270% (active)
11 | CCOC(=O)c1c(C)[nH]c(C)c1C(=O)COC(=O)/C=C/c1cccc([N+](=O)[O-])c1 | 3.22% (inactive)
12 | C[C@@H](NC(=O)OC(C)(C)C)c1nnc(S(=O)(=O)Cc2ccccc2)o1 | 8.87% (inactive)
13 | COc1c(C)c2c(c(O)c1C/C=C(\C)CCC(=O)O)C(=O)OC2 | 6.86% (inactive)
14 | COc1cccc2c1OCC(CN1CCN(C3CCCCC3)C(CCO)C1)=C2 (stereo not drawn) | 0.264% (inactive)
15 | CCCn1c(=O)c2c(C(F)(F)F)cc(-c3cccs3)nc2n(CCC)c1=O | 11.8% (inactive)
16 | CCCCN(CC(=O)Nc1cccc(S(=O)(=O)N2CCCC2)c1)Cc1nc2ccccc2c(=O)[nH]1 | -2.27% (inactive)
17 | C/C(=N\NC(=O)COc1c(C)cccc1C)c1cccs1 | -0.53% (inactive)
18 | O=c1cc(CN2CCN(c3cccc(Cl)c3)CC2)c2cc3c(cc2o1)CCCC3 | -4.83% (inactive)
19 | CN=C(c1ccccc1)c1c(C)cccc1C | 0.32% (inactive)
20 | COc1ccc(CN(C)C(=S)Nc2ccc(Cl)cc2Cl)cc1 | 7.07% (inactive)
21 | COc1cc(S(=O)(=O)N(Cc2cccs2)C2CC2)ccc1-n1cnnn1 | 7.76% (inactive)
22 | CCOCCOC(=O)C1=C(C)N(C)C(=O)NC1c1ccccc1F (stereo not drawn) | 7.27% (inactive)

Row | SMILES | activation
23 | CCSc1ccccc1C(=O)NCc1ccc(OC)cc1 | 2.86% (inactive)
24 | O=C(NCCCO)/C(=C\C=C\c1ccccc1)NC(=O)c1ccccc1Cl | -2.84% (inactive)
25 | CCN(CC)S(=O)(=O)c1cc([N+](=O)[O-])ccc1N=Nc1c(O)n(C)c2ccccc12 | 142% (active)
26 | CN(C(=O)CC(NC(=O)c1ccccc1)(c1ccccc1)c1ccccc1)c1ccccc1 | 10.5% (inactive)
27 | CN(C(=O)CN1C(=O)NC(C)(CCc2ccccc2)C1=O)c1ccccc1 (stereo not drawn) | -1.8% (inactive)
28 | O=S(=O)(c1cnccc1N1CCN(/N=C/c2ccc(Br)cc2)CC1)N1CCCCC1 | -7.86% (inactive)
29 | OCCC1CN(Cc2ccc3nsnc3c2)CCN1C1CCCCC1 (stereo not drawn) | 5.81% (inactive)
30 | O=C(NNC(=S)Nc1ccc(F)cc1)[C@H]1C[C@@H]1c1ccccc1 | 12.2% (inactive)
31 | CN(C)CCNC(=O)C(C(=O)c1ccccc1)n1ccccc1=O (stereo not drawn) | 5.66% (inactive)
32 | COc1cc(OC)cc(C(=O)Nc2ccc(-c3nc4ccccc4o3)c(O)c2)c1 | -11.7% (inactive)
33 | O=C(c1ccc(Cl)cc1)N1N=C(c2ccccn2)CC1(O)C(F)(F)F (stereo not drawn) | 7.8% (inactive)
34 | Cn1nc(C(F)(F)F)cc1C(=O)O | 11.7% (inactive)
35 | CC(=O)c1ccc(NC(=O)c2ccc3c(Cl)c4c(nc3c2)CCCC4)cc1 | 61.1% (active)
36 | O=C1CC(Sc2ncn[nH]2)C(=O)N1c1ccccc1 (stereo not drawn) | 3.68% (inactive)
37 | C=CC[C@@H](CC(=O)NCCO)C(=O)N[C@H](C)COC(=O)[C@@H](CC=C)CC(=O)OC(C)(C)C | -0.071% (inactive)
38 | Cc1ccccc1CSc1nnc(-c2cccnc2)n1N | -17.4% (inactive)
39 | Cc1cccc(N=Nc2c(O)[nH]c3ccc(F)cc23)c1 | 946% (active)
40 | CCC(=O)OCc1c(C(F)(F)F)nn(C)c1Oc1cccc(C(F)(F)F)c1 | -2.22% (inactive)
41 | Cc1ccc(N=Cc2c(O)n(-c3nccs3)c(=O)c3ccccc23)c(C)c1 | 1250% (active)
42 | CSc1ccccc1C(=O)OCC(=O)N1CCN(C(C)=O)CC1 | 1.11% (inactive)
43 | COc1cc(C(=O)N2C(=O)c3cccc(N)c3C2=O)cc(OC)c1OC | 75.9% (active)
44 | Cc1ccc2cccc([N+](=O)[O-])c2n1 | 4.29% (inactive)

Row | SMILES | activation
45 | CCOc1ccc(/C=C/C(=O)OCC(=O)c2ccccc2OC)cc1OC | -8.54% (inactive)
46 | Cc1ccn2c(-c3csc(Nc4ccc(C(=O)O)cc4)n3)c(C)nc2c1 | -8.63% (inactive)
47 | CC(C)N=C1CCCC1C(=S)SSC(=S)C1CCCC1=NC(C)C (stereo not drawn) | 1.19% (inactive)
48 | COc1cc(N=Cc2c(O)c3ccccc3oc2=O)c(OC)cc1Cl | 221% (active)
49 | Nc1c(C(=O)c2cccs2)sc2nsc(SCCN3CCCCC3)c12 | 790% (active)
50 | CCN1/C(=C/c2ccc3ccc(C)cc3[n+]2CC)Sc2ccccc21 | 72.6% (active)
51 | CCOc1ccc(N2C(=O)CN(c3cccc4ccccc34)C2=S)cc1 | 1.98% (inactive)
52 | COc1cc(C(=O)NCc2nnc(SCC(=O)Nc3nc4ccc(C)cc4s3)o2)cc(OC)c1OC | 12.4% (inactive)
53 | O=C1C2(Cl)C3(Cl)C4(Cl)C(Cl)(Cl)C5(Cl)C3(Cl)C1(Cl)C5(Cl)C24Cl (stereo not drawn) | 65.6% (active)
54 | O=C(NC(=S)Nc1cc(C(F)(F)F)ccc1N1CCOCC1)c1ccc(-c2cccc(Cl)c2)o1 | -2.26% (inactive)
55 | CCOC(=O)c1cc(NC(=O)c2cccnc2)ccn1 | 0.906% (inactive)
56 | Cc1nc(Nc2ccc(S(=O)(=O)N3CCCC3)cc2)c2nnn(Cc3ccccc3)c2n1 | 12.1% (inactive)
57 | COc1cc(N2CCCC2)c(OC)cc1/C=C(/C#N)c1cccc(Br)c1 | -128% (inactive)
58 | O=C(O)C(c1ccccc1)N1C(=O)/C(=C\c2ccc(-c3cccc(Cl)c3)o2)SC1=S (stereo not drawn) | 199% (active)
59 | COc1ccc(CNC(=O)CCC(=O)Nc2nnc(C(C)C)s2)cc1 | 7.7% (inactive)
60 | COc1ccc(CCNC(=O)c2nnc(CS(=O)(=O)c3ccccc3)o2)cc1OC | 6.35% (inactive)
61 | CCCNC(=O)c1onc(CSc2ccc(F)cc2)c1C(=O)NC(C)C | 1.76% (inactive)
62 | Cc1c(C(=O)NCCN2C(=O)S/C(=C\c3cccs3)C2=O)cccc1[N+](=O)[O-] | 9.61% (inactive)
63 | CC(C)NC(=O)C(=O)NCCCOC(C)C | 15.5% (inactive)
64 | Cc1ccc(S(=O)(=O)N2CCN(C(=O)Cn3c(=O)cnc4ccccc43)CC2)c(C)c1 | 52.1% (active)
65 | COc1cc(S(=O)(=O)N2CCN(C(=O)C3CC3)CC2)ccc1NC(C)=O | 3.42% (inactive)
66 | CCN(CC)CCOc1ccc2c(c1)C(=NNC(=O)c1ccccn1)c1cc(OCCN(CC)CC)ccc1-2 | -0.85% (inactive)

Row | SMILES | activation
67 | CC(C)c1ccc(NC2CCCN(C(=O)c3ccncc3)C2)cc1 (stereo not drawn) | 5.6% (inactive)
68 | O=C(COC(=O)c1ccccc1C(=O)N1CCN(c2ccccc2)CC1)NCc1ccccc1 | 67.3% (active)
69 | CCCN=C1N(C)C[C@@H]2[C@@H]3C(=O)N(Cc4ccccc4)C(=O)[C@@H]3[C@](C)(C(=O)OC)N12 | 3.52% (inactive)
70 | Cc1ccnc(N2CCN(C(=O)CSc3nc4ccccc4nc3N3CCCCC3)CC2)c1 | -5.31% (inactive)
71 | COc1ccc(S(=O)(=O)N2CCOC23CCN(S(=O)(=O)c2ccc([N+](=O)[O-])cc2)CC3)cc1 | 5.08% (inactive)
72 | O=C(COC(=O)c1ccc(F)cc1F)Nc1ncccn1 | -2.63% (inactive)
73 | CCOC(=O)N1CCN(C(=O)c2ccc3nc4cc(Cl)ccc4c(=O)n3c2)CC1 | -2.93% (inactive)
74 | CCCCn1c(N)c(N(CC(C)C)C(=O)c2ccc(-n3c(C)ccc3C)cc2)c(=O)[nH]c1=O | -0.38% (inactive)
75 | COCCn1c(SCC(=O)Nc2ccc(F)cc2F)nc2c(c1=O)SCC2 | 7.1% (inactive)
76 | COc1cccc(NC(=O)c2ccc3c(SCC(=O)O)c4c(nc3c2)CCCC4)c1 | 0.29% (inactive)
77 | COC(=O)Cn1c(=NC(=O)CSCC(=O)Nc2cc(C)on2)sc2ccccc21 | 5.86% (inactive)
78 | Cc1cc(NC(=O)CSc2nc(C(C)C)nc3sc4c(c23)CCC(C)C4)no1 (stereo not drawn) | 2.72% (inactive)
79 | CC(=O)N1C(=O)/C(=C2\SC(=S)N(NC(=O)c3ccc(O)cc3)C2=O)c2ccccc21 | 4.76% (inactive)
80 | O=C1N[C@H](Cc2c[nH]c3ccccc23)COC(=O)[C@H](Cc2ccc(F)cc2)C/C=C\C[C@H]1CC(=O)N(CCO)Cc1ccccc1 | -14.8% (inactive)
81 | CCOc1ccc(N2C(=O)Nc3ccccc3C2(O)C(=O)NCc2ccco2)cc1 (stereo not drawn) | -28.4% (inactive)
82 | CCNC(=O)NC(=O)C(C)OC(=O)C1CCN(S(=O)(=O)c2ccccc2F)CC1 (stereo not drawn) | 5.47% (inactive)
83 | Cc1cccc(N2C(=O)C3C(c4ccccc4)OC4(C(=O)c5ccccc5C4=O)C3C2=O)c1 (stereo not drawn) | 0.83% (inactive)
84 | COc1ccc(/C=C/c2c(-c3cccc(C)c3)oc3ccc(-c4ccc5c(c4)OCO5)cc23)cc1 | -7.77% (inactive)
85 | COC(=O)c1c(-c2ccsc2)oc2ccc(-c3cc(OC)c(OC)c(OC)c3)cc12 | 1.83% (inactive)
86 | CCc1ccc2nc(Nc3ncc(C(C)=O)c(C)n3)nc(C)c2c1 | -3.52% (inactive)
87 | Cc1scc(C(=O)NNC(=S)NCC(C)C)c1C | 5.32% (inactive)
88 | Cc1nc(Nc2ccccc2F)c2nnn(Cc3ccccc3Cl)c2n1 | 61.6% (active)
